Screening results as filed in PubChem.
GALR2 agonist: GALR2 (human) receptor agonism; activation, % (no concentration beside the values); GALR2-expressing cells, agonist activation read-out; O43603; 0.48% of 140,000 active; AID 803; in the data active = activation above about 5%, passing the limit was not always enough
Target sequence (O43603 whole entry, looked up): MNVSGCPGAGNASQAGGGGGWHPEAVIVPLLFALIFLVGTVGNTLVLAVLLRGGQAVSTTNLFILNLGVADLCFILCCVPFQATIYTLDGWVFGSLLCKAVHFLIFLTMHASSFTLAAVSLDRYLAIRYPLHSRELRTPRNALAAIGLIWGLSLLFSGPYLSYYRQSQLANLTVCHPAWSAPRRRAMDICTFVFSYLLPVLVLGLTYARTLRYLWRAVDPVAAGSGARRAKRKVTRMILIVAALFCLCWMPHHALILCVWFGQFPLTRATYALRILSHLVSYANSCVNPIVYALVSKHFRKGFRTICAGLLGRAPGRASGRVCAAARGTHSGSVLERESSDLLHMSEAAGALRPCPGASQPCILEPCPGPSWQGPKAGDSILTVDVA
GALR2 antag: GALR2 (human) receptor antagonism; O43603; GALR2-expressing cells, antagonist mode; inhibition, % at 4 µM; 0.39% of 140,000 active;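 also: cells stimulated with galanin 1-16 at roughly its EC80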
S1P2 blocker: blocks the human S1P2 receptor; O95136; inhibition, % at 5 µM; 0.21% of 97,000 active; cell-based S1P2 antagonist assay, inhibition at 5 uM; in the data active = inhibition above about 45%;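 also: CRE beta-lactamase reporter cells expressing human S1P2 stimulated with S1P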
MRP-1 activ: activates MRP-1 | H69AR cells + doxorubicin, viability rescue, CellTiter-Glo | viability increase, % at 10 µM | 0.61% of 140,000 active | AID 799;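 active = viability gain under doxorubicin at or above a set limit, the compound median plus 3 SD, cut at about 4.7% in these data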;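 also: MRP-1 overexpressing cells given doxorubicin 25 µM after compound pretreatment; 18-22 h compound pretreatment then 72 h with doxorubicin before readout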
S1P2 ag: S1P2 (human) receptor agonism; O95136; S1P2-expressing cell line, agonist reporter read-out; AID 729; 0.46% of 97,000 active; activation, % at 4.5 µM; in the data active = activation above about 16%
MRP resist rev: reverses drug resistance mediated by MRP. AID 602. H69AR cells + 2 uM doxorubicin, CellTiter-Glo, 72 h. 0.04% of 85,000 active. differential viability (reversal), % at 10 µM;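 active = viability drop by adding the cancer drug above about 55%, with treated viability meeting a 40% cutoff, limit read from the data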;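 also: larger differential means the compound sensitizes cells more to doxorubicin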
GALR2 blk conf: confirmation of human galanin receptor 2 (GALR2) antagonists; inhibition, % at 4 µM; GALR2-expressing cells, antagonist mode, inhibition; 60% of 480 active; shares compounds with GALR2 antag;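 also: cells stimulated with galanin at about its EC80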
BLA inh counter: beta-lactamase inhibition, GALR2 counterscreen; shares compounds with GALR2 antag; CHO NFAT-BLA reporter, beta-lactamase FRET, thapsigargin-stimulated; inhibition, % at 4.2 µM; 36% of 480 active;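 active = inhibition above the mean inhibition across tested compounds plus 3 SD, cut at about 27% in these data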
Numbers stand for hits; . = inactive; / = not tested or not shown. In the library only some 1.8% were active in any assay of this set; here they are far more common. Rule as the data show it, unless noted: active = inhibition above about 27%; inactive = the rest.

SMILES | GALR2 agonist | GALR2 antag | S1P2 blocker | MRP-1 activ | S1P2 ag | MRP resist rev | GALR2 blk conf | BLA inh counter
NC(=O)c1ccccc1NC(=O)Nc1cccc(Cl)c1Cl | . | 53 | / | . | / | / | 69 | 33
COc1ccc(OC)c(NC(=O)Cc2nn(C)c(=O)c3ccccc23)c1 | . | . | . | . | . | . | / | /
COc1ccc(COc2ccccc2C(N)=O)cc1F | . | . | / | . | / | / | / | /
O=C(C1=NN(c2ccccc2)C2C(=O)N(c3ccccc3Cl)C(=O)C12)c1ccccc1 (stereo not drawn) | . | 29 | / | . | / | / | . | 42
COc1ccc(CNC(=O)Cc2nn(C)c(=O)c3ccccc23)cc1 | . | 36 | . | . | . | . | . | .
O=C(CSc1ncnc2nc[nH]c12)N1CCN(c2ccc(Cl)cc2)CC1 | . | . | . | . | . | . | / | /
COc1ccccc1Nc1nc(-c2c(C)[nH]c3ccccc23)cs1 | . | 30 | / | . | / | / | . | .
Cc1cc(=O)oc2cc(OC(C)C(=O)O)c(Cl)cc12 (stereo not drawn) | . | . | . | . | . | / | / | /
CCOC(=O)CSc1nc(C)cc(=O)[nH]1 | . | 32 | . | . | . | . | . | .
COc1ccc2c(c1)[nH]c1c(N3CCN(Cc4ccc5c(c4)OCO5)CC3)ncnc12 | . | 38 | 87 | . | . | / | 44 | .
CSc1ncccc1C(=O)Nc1nc2c(C)cccc2s1 | . | 29 | / | . | / | / | 28 | .
CCCC(=O)Nc1nc(C)c(-c2csc(Nc3ccccc3OC)n2)s1 | . | . | . | . | . | / | / | /
COc1cccc(/C=N/NC(=O)c2cc(-c3cccn3C)n[nH]2)c1O | . | 28 | / | 7.1 | / | / | 27 | .
COc1ccc(/C=N/NC(=O)C(N)=O)c(OC)c1OC | . | 27 | / | . | / | / | . | .
CCOc1ccc(S(=O)(=O)Nc2ccc(Cl)cn2)c(C)c1C | . | . | . | . | . | . | / | /
CCOc1cc(CN2CCN(CCOCCO)CC2)ccc1OC | . | . | . | . | . | . | / | /
O=C(/C=C/c1ccccc1[N+](=O)[O-])NCc1cccnc1 | . | . | / | . | / | / | / | /
Oc1ccccc1N=Nc1nc(-c2ccccc2)c(-c2ccccc2)[nH]1 | . | 29 | . | . | . | / | 34 | .
CC/C(=N\NC(=O)CSCc1ccc(Cl)cc1)c1ccc2c(c1)OCCO2 | . | . | . | . | . | / | / | /
CC(=O)c1cnc2nc(C)nn2c1C | . | . | . | . | . | . | / | /
Cc1ccc2[nH]c3c(N4CCCCCC4)ncnc3c2c1 | . | 38 | 92 | . | . | . | 42 | .
O=C(N/N=C/C(Br)=C/c1ccccc1)c1n[nH]c2c1CCC2 | . | 37 | . | . | . | . | 33 | 60
COc1ccccc1OCCn1cc(/C=C(\C#N)C(=O)NCc2ccco2)c2ccccc21 | . | . | / | . | / | / | / | /
Cc1ccccc1C(=O)N/N=C/c1ccc([N+](=O)[O-])s1 | . | . | . | . | . | . | / | /
Brc1ccc(-c2nn3c(-c4ccco4)nnc3s2)o1 | . | . | . | . | . | / | / | /
SMILES | GALR2 agonist | GALR2 antag | S1P2 blocker | MRP-1 activ | S1P2 ag | MRP resist rev | GALR2 blk conf | BLA inh counter
COc1ccc(-c2nc3scc(-c4ccccc4)n3n2)cc1 | . | . | . | . | . | . | / | /
CCCCN(C)CCn1c(=S)[nH]c2ncccc2c1=O | . | 32 | . | . | . | . | . | .
Cc1ccc(-c2cc(C(=O)N(C)Cc3cnn(C)c3C)c3cc(Br)ccc3n2)cc1 | . | 28 | / | . | / | / | . | .
CCn1c2ccc(C)cc2c2nnc(NN)nc21 | . | . | / | . | / | / | / | /
O=C(COC(=O)c1ccccc1C(=O)c1ccc(Cl)c([N+](=O)[O-])c1)NC1CCCCCC1 | . | 31 | 59 | . | . | / | 64 | 52
COc1cccc(NC(=O)c2ccccc2-c2nc(-c3ccc(Cl)cc3)no2)c1 | . | . | . | . | . | . | / | /
CC(C)C1N=C2c3ccccc3N=C(SCc3cc(=O)n4ccccc4n3)N2C1=O (stereo not drawn) | . | . | . | / | . | . | / | /
O=C(CN(CC1CCCO1)C(=O)CCC(=O)Nc1ccccn1)NCc1ccccc1 (stereo not drawn) | . | 30 | . | . | . | . | . | .
CC1CCc2cc(F)cc3c(O)c(C(=O)NCC4CCCO4)c(=O)n1c23 (stereo not drawn) | . | . | . | . | . | . | / | /
C=CCSC(=C(C#N)C#N)c1cc2c([nH]1)CCCC2 | . | 31 | . | . | . | . | 27 | .
CC(C)c1ccc(NC(=O)C2CCCN(S(=O)(=O)c3cnc[nH]3)C2)cc1 (stereo not drawn) | . | . | . | . | . | . | / | /
O=C1C=C(Nc2ccccc2O)c2ccccc2C1=O | . | 28 | . | . | . | . | . | 29
Cc1ccc(Nc2nc(-c3c(C)nc4ccccn34)cs2)cc1 | . | 34 | . | . | . | / | 40 | 59
Cc1nnc(-c2cccc(Br)c2)c2cn(-c3ccc(Br)cc3)nc12 | . | . | . | . | . | / | / | /
Cc1ccc(C(=O)Nc2nc(=O)n(C(=O)CC(C)C)s2)cc1 | . | . | . | . | . | / | / | /
Cc1ccc(C)c(OCCn2cc(/C=C(\C#N)C(=O)NCc3ccco3)c3ccccc32)c1 | . | . | / | . | / | / | / | /
c1ccc(CN2CCN(c3ncnc4c3[nH]c3ccccc34)CC2)cc1 | . | 36 | 78 | . | . | . | 40 | .
CC(NC(=O)c1ccc2c(c1)OCO2)C(c1cccs1)N1CCOCC1 (stereo not drawn) | . | . | . | . | . | . | / | /
O=c1c2c(-c3cccs3)csc2ncn1-c1ccc(Br)cc1 | . | 55 | . | . | . | . | . | .
O=C1/C(=C/c2cccs2)N=C(c2cccs2)N1Nc1ccccc1 | . | . | . | . | . | . | / | /
CCOC(=O)C(=CNc1ccc(NC2=NCC(C)S2)cc1)C(=O)OCC (stereo not drawn) | . | 33 | / | . | / | / | 45 | 37
CC(NC(=O)CSc1nnc(-c2cccc(S(=O)(=O)N3CCCCC3)c2)o1)C12CC3CC(CC(C3)C1)C2 (stereo not drawn) | . | . | . | . | . | . | / | /
O=C(Nc1cccc(S(=O)(=O)N2CCCC2)c1)c1ccc2c(=O)n3c(nc2c1)CCCCC3 | . | 34 | / | . | / | / | . | .
c1ccc2c(c1)CCN(c1ncnc3c1[nH]c1ccccc13)C2 | / | / | / | . | / | / | / | /
CCN(CC)c1ccc(NC(=O)COC(=O)/C=C/c2nc3ccccc3s2)cc1 | . | . | / | . | / | / | / | /
SMILES | GALR2 agonist | GALR2 antag | S1P2 blocker | MRP-1 activ | S1P2 ag | MRP resist rev | GALR2 blk conf | BLA inh counter
Cc1cccnc1Nc1nc(-c2ccccn2)cs1 | . | 27 | . | . | . | . | 51 | 31
COc1cc2nc(/C=C/c3ccc(N(C)C)cc3)sc2cc1SC | 5.2 | 52 | / | . | / | / | 60 | 67
c1cncc(CNc2c3c(nc4nnnn24)CCCC3)c1 | . | . | / | . | / | . | / | /
COc1cccc(COc2cc3ccccc3nc2C)c1 | . | 40 | 57 | . | . | / | 37 | .
O=C(Nc1nc(-c2ccccc2)ns1)c1cccs1 | . | 36 | . | . | . | . | . | .
C=CCN1C(=O)CSC1=Nc1ccc(O)cc1 | . | . | . | . | . | . | / | /
CS(=O)(=O)c1nc(-c2ccco2)cc(C(F)(F)F)n1 | . | 27 | . | . | . | / | 53 | 44
